# Source: PubChem
# Beta2AR agonist: activates human beta-2 adrenergic receptor causing internalization. P07550. Am2.2-beta2AR cells, FAP receptor internalization, flow cytometry. response, % (test concentration not listed). 0.43% of 340,000 active;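 active = response above a set limit, near 3 SD of response in nonfluorescent compounds, cut at about 42% in these data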
# Target sequence (P07550 whole entry, looked up): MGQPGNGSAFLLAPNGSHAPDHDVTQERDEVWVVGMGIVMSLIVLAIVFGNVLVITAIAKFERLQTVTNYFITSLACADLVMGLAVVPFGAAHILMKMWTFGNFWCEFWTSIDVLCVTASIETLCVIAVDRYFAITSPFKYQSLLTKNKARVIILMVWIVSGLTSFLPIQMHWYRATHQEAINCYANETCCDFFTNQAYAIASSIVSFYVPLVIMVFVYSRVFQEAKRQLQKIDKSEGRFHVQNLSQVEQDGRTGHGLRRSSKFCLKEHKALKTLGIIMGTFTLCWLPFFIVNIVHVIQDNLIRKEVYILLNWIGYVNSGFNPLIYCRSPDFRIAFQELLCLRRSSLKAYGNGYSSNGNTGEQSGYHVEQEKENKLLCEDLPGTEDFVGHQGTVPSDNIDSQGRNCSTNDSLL
# m5-HT2A agonist: activates the mouse 5-HT2A serotonin receptor; CHO-K1 mHTR2A beta-arrestin complementation, luminescence; percent of 30 µM serotonin response; activation, % at 7.6 µM; 0.66% of 360,000 active;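 active = activation above a run cutoff, the mean activation of all tested compounds plus 3 SD, cut at about 14% in these data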;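 also: 0% = plate median of compound wells and 100% = 30 µM serotonin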
# Granule exo inh: blocks lytic granule exocytosis; TALL-104 LAMP-1 surface exposure, flow cytometry; cells stimulated with thapsigargin and PMA; inhibition, % at 10 µM; 0.66% of 360,000 active; AID 651702;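 active = inhibition above about 55%, limit read from the data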
# ABHD5-PLIN5 inh: inhibitors of human ABHD5-perilipin-5 interaction | Q00G26+Q8WTS1 | 0.78% of 360,000 active | Split G. princeps luciferase complementation, luminescence, 4 h | inhibition, % at 4 µM | AID 602281;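 active = inhibition above the mean inhibition across every tested compound plus 3 SD, cut at about 22% in these data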;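 also: 0% = DMSO only wells and the 100% control is not disclosed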
# NTR1 ag: activates human neurotensin receptor 1 | P30989 | NTR1-U2OS beta-arrestin-GFP spot imaging, agonist mode | activation, % at 20 µM | 0.17% of 330,000 active | AID 493036;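 active = activation at or above 40% of the spot to cytoplasm intensity ratio, with at least 20 cells analyzed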;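 also: 0% = DMSO without peptide and 100% = 100 nM NTR1 peptide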
# An asterisk follows results filed as active; nt = not tested or not shown; ! = not active in a repeat. This is a sample that favours compounds with a hit; in the whole collection about 2.3% have one here.
SMILES,Beta2AR agonist,m5-HT2A agonist,Granule exo inh,ABHD5-PLIN5 inh,NTR1 ag
CC(=O)Nc1cccc(C(=O)/C=C/c2cccs2)c1,-0.7,-2.2,3.5,22.4*,nt
CCOc1ccc(S(=O)(=O)Nc2cc(SCC(=O)O)c(O)c3ccccc23)cc1,1.3,-0.8,-0.3,-18.2,nt
O=C(CCN1C(=O)c2ccccc2C1=O)Oc1ccc2ccccc2c1,1.1,0.8,-1.3,-1.6,-0.9
N#CC1=C(S)N=C(N)C(c2nc(-c3ccccc3)cs2)C12CCCC2 (stereo not drawn),29.7,-1.8,70.5*,1.9,-1.3
COc1ccc(NC(=O)/C(Cl)=C(/Cl)S(=O)Cc2ccc(Cl)cc2)cn1 (stereo not drawn),-401.3,-9.6,23.2,95.6*,-1.0
Nc1c(Cl)cc(C2=NCCn3c2c2ccc([N+](=O)[O-])cc2[n+]3[O-])cc1Cl,-12.4,-9.6,82.2*,-6.8,-0.8
OCc1ccccc1N=c1ssnc1Cl,nt,nt,nt,nt,-3.4
CCOc1ccc(/C=C/C2=Cc3c(sc(NC(=O)CSc4n[nH]c(N)n4)c3C#N)C(C)(C)C2)cc1,-4.1,-1.5,77.6*,6.1,11.1
CC(C)N1CCc2c(sc(NC(=O)c3cc(-c4cccs4)nc4ccccc34)c2C(N)=O)C1,-42.1,5.5,76.3*,-2.5,-3.4
CC(C)Cn1c([N+](=O)[O-])nc2c1c(=O)[nH]c(=O)n2C,8.8,1.2,2.2,-6.8,0.1
COc1ccccc1N(C)S(=O)(=O)c1ccc(Cl)c(C(=O)NNC(=O)c2ccccc2O)c1,-8.2,-2.3,-2.2,-4.1,1.6
CSC[C@H]1CN(c2ccc(Br)cc2)C(=O)[C@@H]1CC(=O)Nc1ccc(Br)cc1,nt,0.5,-2.5,-4.4,nt
NS(=O)(=O)c1ccc(NC(=S)N2CCN(Cc3ccc(Cl)c(Cl)c3)CC2)cc1,0.0,-9.2,1.7,-3.8,2.7
CCN=c1scc(-c2cccs2)n1/N=C/c1cc(OC)ccc1O,10.9,1.7,1.1,1.2,nt
O=C(NCCN1CCOCC1)c1ccccc1Cl,-2.8,12.3,12.1,1.8,-1.4
NC(=S)N/N=C\c1c2ccccc2cc2ccccc12,10.4,2.7,64.6*,-3.4,nt
COc1cc2c3nnc(-c4ccc(F)cc4)c-3cn(Cc3cccc(C)c3)c2cc1OC,-1.3,-4.3,17.7,2.9,124.0*
Cc1ccc(CN2CCC(C(=O)Nc3cccc(-c4cccc(F)c4)c3)CC2)o1,11.6,-10.3,2.0,10.7,0.5
COc1cc2cc(CN(CCN3CCCC3)C(=O)Nc3ccc(F)cc3)c(=O)[nH]c2cc1OC,-0.6,3.3,-3.1,0.9,0.7
CCCS(=O)(=O)NC(=O)C1(C)CCN(C(=O)c2cc(C)oc2C)C1 (stereo not drawn),nt,2.6,10.8,17.8,nt
COC(=O)c1sccc1NC(=S)Nc1cccc(F)c1,-0.8,-0.9,-5.6,-2.2,7.2
Cc1cn(-c2cc(C(=O)Nc3ccc(C)c(NC(=O)C(=O)c4c[nH]c5ccccc45)c3)cc(C(F)(F)F)c2)cn1,4.0,16.5*!,16.3,-5.0,-3.5
CC(C)(C)c1nc(-c2ccccc2)nc2c1OCCC2,1.9,8.7,-2.8,7.1,5.2
O=C(CSc1n[nH]c(-c2ccccc2)n1)NCc1cccc(C(=O)O)c1,0.9,4.3,-0.3,5.7,1.0
CCCNC(C)C(=O)Nc1c(C)csc1C(=O)OC (stereo not drawn),12.8,7.0,-5.9,1.6,0.7
Nc1nonc1-n1nnc(C(=O)N/N=C/c2cccnc2)c1CSc1ccc(Cl)cc1,-27.6,-4.9,61.9*,-4.4,6.1
Cn1c(C(=O)OCC(=O)NCc2ccco2)cc2sccc21,-34.5,-0.7,-2.5,23.1*,-0.3
Cc1cccc(/C=C2/Sc3ccc(C(=O)NCCCN4CCOCC4)cc3NC2=O)c1,19.4,-10.5,60.0*,7.1,7.3
Cc1cc(Cl)n2c(nc3cc(F)c(F)cc32)c1C#N,112.8*,-0.2,10.4,6.0,nt
Cc1cccn2c(=O)c(/C=C(\C#N)C(=O)NC3CCS(=O)(=O)C3)c(Oc3ccc(F)cc3)nc12 (stereo not drawn),-10.0,1.0,74.5*,3.9,2.5
